Where a name gives a salt, the structure may show the parent alone. ± gives the standard deviation of the averaged measurements.
Columns and labels:
Test in all cases: growth (OD600 after 10 h); higher = more growth (less inhibition)
[1] = system: E. coli TESEC Alr+ wild-type control; conditions: compound 0.1 mM; raw OD600 reference: median of DMSO wells 0.241, cell-free background 0.041
Description: (§1)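 TESEC Mtb Alr E. coli, or the Alr+ wild-type control, in 384-well plates with Prestwick library compounds at 0.1 mM and 1% DMSO, across arabinose induction levels of 1E3 to 1E7 nM. Growth is read as OD600 after 10 h at 37 °C in triplicate biological replicates.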

E. coli TESEC Mtb Alr [2] = conditions: compound 0.1 mM
Description: as §1

E. coli TESEC Mtb Asd = conditions: compound 0.1 mM
Description: (§2)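 TESEC E. coli strains in which the native enzyme is deleted and replaced by arabinose-inducible Mtb Asd, DapB, CysH or TrpD, each grown in its selective medium. Strains were screened against the Prestwick library at 0.1 mM and 1% DMSO in 384-well format at low and high arabinose induction. Growth is read as OD600 after 10 h in triplicate.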

E. coli TESEC Mtb DapB = conditions: compound 0.1 mM
Description: as §2

E. coli TESEC Mtb Alr [3] = conditions: compound 0.1 mM; remark: listed apart in the source
Description: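 TESEC Mtb Alr E. coli (ΔaraC ΔtolC ΔentC Δalr ΔdadX, arabinose-inducible Mtb Alr) or the Alr+ wild-type control strain, grown in defined M9-fructose medium without D-alanine in 96-well plates with Prestwick library compounds at 0.1 mM and 1% DMSO. Low Alr induction is 0.1 µM arabinose and high induction is 10 mM arabinose.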

[4] = arabinose 1000 nM, raw OD600 reference: median of DMSO wells 0.294, cell-free background 0.041
[5] = arabinose 10000 nM, raw OD600 reference: median of DMSO wells 0.264, cell-free background 0.041
[6] = arabinose 100000 nM, raw OD600 reference: median of DMSO wells 0.201, cell-free background 0.041
[7] = arabinose 1000000 nM, raw OD600 reference: median of DMSO wells 0.193, cell-free background 0.041
[8] = arabinose 10000000 nM, raw OD600 reference: median of DMSO wells 0.146, cell-free background 0.041
[9] = arabinose induction (level): High, raw OD600 reference: median of DMSO wells 0.331, cell-free background 0.041
[10] = arabinose induction (level): Low, raw OD600 reference: median of DMSO wells 0.417, cell-free background 0.041
[11] = arabinose induction (level): High, raw OD600 reference: median of DMSO wells […], cell-free background 0.041
[12] = arabinose induction (level): Low, raw OD600 reference: median of DMSO wells 0.227, cell-free background 0.041
[13] = arabinose 100 nM, raw OD600 reference: median of DMSO wells 0.413, cell-free background 0.052
[14] = arabinose 10000000 nM, raw OD600 reference: median of DMSO wells […], cell-free background 0.052

| Structure (SMILES) | growth [1] | growth (E. coli TESEC Mtb Alr [2]; [4]) | growth (E. coli TESEC Mtb Alr [2]; [5]) | growth (E. coli TESEC Mtb Alr [2]; [6]) | growth (E. coli TESEC Mtb Alr [2]; [7]) | growth (E. coli TESEC Mtb Alr [2]; [8]) | growth (E. coli TESEC Mtb Asd; [9]) | growth (E. coli TESEC Mtb Asd; [10]) | growth (E. coli TESEC Mtb DapB; [11]) | growth (E. coli TESEC Mtb DapB; [12]) | growth (E. coli TESEC Mtb Alr [3]; [13]) | growth (E. coli TESEC Mtb Alr [3]; [14]) |
| --- | --- | --- | --- | --- | --- | --- | --- | --- | --- | --- | --- | --- |
| CC(=O)[C@H]1CC[C@H]2[C@@H]3CC[C@H]4C[C@H](O)CC[C@]4(C)[C@H]3C(=O)C[C@]12C [Alfaxalone] | 0.1302 ± 0.0013 | 0.162 ± 0.0069 | 0.21 ± 0.0045 | 0.108 ± 0.0044 | 0.101 ± 0.0035 | 0.0965 ± 0.0034 | 0.161 ± 0.045 | 0.275 ± 0.038 | 0.155 ± 0.031 | 0.203 ± 0.028 | 0.3696 ± 0.00096 | 0.192 ± 0.015 |
| C=CCN1CC[C@]23c4c5ccc(O)c4O[C@H]2C(=O)CC[C@@]3(O)[C@H]1C5 [Naloxone hydrochloride] | 0.244 ± 0.012 | 0.266 ± 0.026 | 0.27 ± 0.016 | 0.192 ± 0.021 | 0.178 ± 0.0076 | 0.137 ± 0.0051 | 0.295 ± 0.066 | 0.498 ± 0.028 | 0.202 ± 0.0047 | 0.255 ± 0.059 | 0.419 ± 0.0087 | 0.317 ± 0.026 |
| C[C@]12Cc3c[nH]nc3C[C@@H]1CC[C@@H]1[C@@H]2CC[C@@]2(C)[C@H]1CC[C@]2(C)O [Stanozolol] | 0.184 ± 0.0086 | 0.256 ± 0.0051 | 0.245 ± 0.0053 | 0.169 ± 0.023 | 0.141 ± 0.0057 | 0.139 ± 0.0021 | 0.157 ± 0.011 | 0.271 ± 0.051 | 0.219 ± 0.018 | 0.193 ± 0.0045 | 0.409 ± 0.0083 | 0.278 ± 0.018 |
| O=C1CC[C@@]2(O)[C@H]3Cc4ccc(O)c5c4[C@@]2(CCN3CC2CC2)[C@H]1O5 [Naltrexone hydrochloride dihydrate] | 0.242 ± 0.0065 | 0.279 ± 0.022 | 0.2685 ± 0.0019 | 0.173 ± 0.023 | 0.175 ± 0.0025 | 0.139 ± 0.0097 | 0.224 ± 0.013 | 0.443 ± 0.05 | 0.193 ± 0.0052 | 0.219 ± 0.048 | 0.4315 ± 0.0022 | 0.335 ± 0.0091 |
| CCN(C)C(=O)Oc1cccc([C@H](C)N(C)C)c1 [Rivastigmine] | 0.243 ± 0.0069 | 0.293 ± 0.004 | 0.302 ± 0.0098 | 0.213 ± 0.02 | 0.19 ± 0.021 | 0.156 ± 0.0029 | 0.325 ± 0.068 | 0.343 ± 0.067 | 0.188 ± 0.01 | 0.281 ± 0.04 | 0.418 ± 0.0056 | 0.342 ± 0.016 |
| O=c1c2ccccc2[se]n1-c1ccccc1 [Ebselen] | 0.067 ± 0.0015 | 0.295 ± 0.02 | 0.261 ± 0.0064 | 0.236 ± 0.027 | 0.224 ± 0.017 | 0.164 ± 0.0046 | 0.0698 ± 0.0046 | 0.061 ± 0.008 | 0.22 ± 0.027 | 0.249 ± 0.014 | 0.355 ± 0.009 | 0.346 ± 0.0078 |
| O=c1[nH]c2ccccc2n1C1CCN(CCCC(c2ccc(F)cc2)c2ccc(F)cc2)CC1 [Pimozide] | 0.164 ± 0.013 | 0.243 ± 0.0073 | 0.2629 ± 0.0026 | 0.226 ± 0.045 | 0.106 ± 0.0046 | 0.142 ± 0.004 | 0.209 ± 0.024 | 0.396 ± 0.015 | 0.186 ± 0.015 | 0.227 ± 0.035 | 0.417 ± 0.0074 | 0.307 ± 0.034 |
| NCC(O)c1ccc(O)cc1 (racemic) [(+,-)-Octopamine hydrochloride] | 0.258 ± 0.0024 | 0.325 ± 0.02 | 0.268 ± 0.011 | 0.194 ± 0.012 | 0.179 ± 0.0096 | 0.162 ± 0.0021 | 0.483 ± 0.015 | 0.45 ± 0.018 | 0.203 ± 0.0088 | 0.271 ± 0.022 | 0.408 ± 0.015 | 0.337 ± 0.014 |
| COc1ccc(CCN2CCC(Nc3nc4ccccc4n3Cc3ccc(F)cc3)CC2)cc1 [Astemizole] | 0.041 ± 0.00045 | 0.0406 ± 0.00056 | 0.04013 ± 0.00025 | 0.0411 ± 0.0019 | 0.04007 ± 0.00031 | 0.0404 ± 0.0002 | 0.0477 ± 0.0029 | 0.053 ± 0.004 | 0.04653 ± 0.00032 | 0.0845 ± 0.059 | 0.176 ± 0.22 | 0.0525 ± 0.0011 |
| CC(C)C[C@H](CN)CC(=O)O [Pregabalin] | 0.239 ± 0.015 | 0.291 ± 0.0063 | 0.273 ± 0.013 | 0.178 ± 0.022 | 0.223 ± 0.015 | 0.134 ± 0.0081 | 0.28 ± 0.062 | 0.406 ± 0.038 | 0.201 ± 0.0072 | 0.231 ± 0.07 | 0.41 ± 0.01 | 0.306 ± 0.013 |
| CN(C)[C@@H]1C(=O)C(C(N)=O)=C(O)[C@@]2(O)C(=O)C3=C(O)c4c(O)ccc(Cl)c4[C@@](C)(O)[C@H]3C[C@@H]12 [Chlortetracycline hydrochloride] | 0.03933 ± 0.00031 | 0.0417 ± 0.0029 | 0.04 ± 0.00072 | 0.0444 ± 0.0038 | 0.0402 ± 0.0018 | 0.0405 ± 0.0011 | 0.0499 ± 0.0023 | 0.0479 ± 0.00061 | 0.0465 ± 0.0014 | 0.0507 ± 0.0031 | 0.0524 ± 0.00066 | 0.0506 ± 0.00035 |
| CC(CCc1ccccc1)NC(C)C(O)c1ccc(O)cc1 (centres undefined) [Nylidrin] | 0.215 ± 0.0087 | 0.297 ± 0.018 | 0.285 ± 0.013 | 0.167 ± 0.0039 | 0.16 ± 0.0093 | 0.144 ± 0.002 | 0.351 ± 0.062 | 0.495 ± 0.048 | 0.222 ± 0.027 | 0.243 ± 0.0092 | 0.404 ± 0.014 | 0.316 ± 0.013 |
| CCCCCC[C@H]1C(=O)O[C@H](C)[C@H](NC(=O)c2cccc(NC=O)c2O)C(=O)O[C@@H](C)[C@@H]1OC(=O)CC(C)C [Antimycin A] | 0.191 ± 0.0077 | 0.203 ± 0.018 | 0.234 ± 0.0026 | 0.249 ± 0.022 | 0.125 ± 0.0067 | 0.159 ± 0.0018 | 0.24 ± 0.017 | 0.316 ± 0.12 | 0.15 ± 0.018 | 0.278 ± 0.058 | 0.363 ± 0.0093 | 0.319 ± 0.02 |
| CN(C)C(=O)Oc1cccc([N+](C)(C)C)c1 [Neostigmine bromide] | 0.256 ± 0.0033 | 0.316 ± 0.0053 | 0.273 ± 0.0057 | 0.225 ± 0.033 | 0.19 ± 0.0043 | 0.168 ± 0.0075 | 0.222 ± 0.028 | 0.331 ± 0.14 | 0.204 ± 0.0094 | 0.232 ± 0.064 | 0.404 ± 0.012 | 0.339 ± 0.011 |
| C[C@]12C[C@H]3S[C@H]3C[C@@H]1CC[C@@H]1[C@@H]2CC[C@]2(C)[C@@H](O)CC[C@@H]12 [Epitiostanol] | 0.248 ± 0.0036 | 0.291 ± 0.012 | 0.281 ± 0.0097 | 0.144 ± 0.011 | 0.15 ± 0.013 | 0.136 ± 0.0072 | 0.162 ± 0.018 | 0.337 ± 0.098 | 0.203 ± 0.01 | 0.21 ± 0.029 | 0.413 ± 0.014 | 0.265 ± 0.015 |
| CC(Cc1ccc(O)cc1)NCC(O)c1cc(O)cc(O)c1 (centres undefined) [Fenoterol hydrobromide] | 0.241 ± 0.0046 | 0.283 ± 0.02 | 0.266 ± 0.0076 | 0.184 ± 0.0055 | 0.19 ± 0.0033 | 0.143 ± 0.0091 | 0.298 ± 0.046 | 0.419 ± 0.025 | 0.201 ± 0.017 | 0.235 ± 0.05 | 0.406 ± 0.011 | 0.344 ± 0.0099 |
| C[C@]12CCC(=O)C(O)=C1CC[C@@H]1[C@@H]2CC[C@]2(C)C(=O)CC[C@@H]12 [Formestane] | 0.115 ± 0.0066 | 0.182 ± 0.011 | 0.228 ± 0.014 | 0.1 ± 0.0018 | 0.0848 ± 0.0012 | 0.1103 ± 0.00057 | 0.13 ± 0.017 | 0.25 ± 0.052 | 0.156 ± 0.01 | 0.159 ± 0.0083 | 0.373 ± 0.025 | 0.133 ± 0.017 |
